From PubChem BioAssay (EPA / NIEHS) come the findings set out here.

Activity calls are given as the source filed them. The calls were made as follows: active = hit-call score of the fitted dose curve at least 0.9, where 1 is the maximum; inactive = score below 0.9.

For orientation: AC50 means the midpoint of the concentration-response curve, whichever way the signal moves.

The test is described as follows: ATG_PBREM_CIS: Attagene CIS-FACTORIAL HepG2 Assay for human Phenobarbital-responsive Enhancer Module (PBREM) (AID 2282955). The settings on record: HepG2 PBREM cis-reporter, Attagene multiplexed transcription; actives raise or lower the signal. The essentials: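 Readout: reporter mRNA, fluorescent RT-PCR fragments separated by capillary electrophoresis. System: HepG2 transiently transfected with cis-regulated reporter units. Exposure: 24 h. Analysis: bidirectional, DMSO baseline.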
For the molecule `CC1=CC(=O)c2ccccc2C1=O`, the result was inactive.
Same read-out and setting: the value for `CC(C)(C)C1CCCCC1O` (configuration not stated) was “inactive”; that for `CC(C)CCOCCC(C)C` was “inactive”.
As to `CCCCCCCCCCCCCC[n+]1ccccc1`, the outcome was inactive.
As to `CCCCCCCC(OC)OC`, the outcome was inactive.
The same measure, in the same setting: the same measure for `O=CC(F)(F)C(F)(F)C(F)(F)C(F)F`: “inactive”.
Still for that read-out and setting: the same measure for `CCCCCCCCCCCCCCC`: “inactive”; for `O=C1OC(=O)C(F)(F)C1(F)F`: “inactive”; for `COCN(COC)c1nc(N(COC)COC)nc(N(COC)COC)n1`: “inactive”.
Turning to `CC(=O)Nc1ccc(S(N)(=O)=O)cc1`, the outcome was inactive.
On the same count and under the same terms, the same measure for `CCCCCCCCCCCC(=O)NCCCN(C)C`: “inactive”; for `C=CC(C)(CCC=C(C)C)OC(C)=O` (configuration not stated): “inactive”.
Take `O=C(OC(=O)C(F)(F)C(F)(F)F)C(F)(F)C(F)(F)F`: the result was inactive.
Still for that read-out and setting: the value for `C[N+](C)(CCCNS(=O)(=O)CCC(F)(F)C(F)(F)C(F)(F)C(F)(F)C(F)(F)C(F)(F)F)CC(=O)[O-]` was “inactive”.
Still for that read-out and setting: the same measure for `CCOC(=O)CN[C@@H](C(=O)N1CC[C@H]1C(=O)NCc1ccc(/C(N)=N/O)cc1)C1CCCCC1`: “inactive”; for `CC(O)COc1ccccc1` (configuration not stated): “inactive”.
Same read-out and setting: the same measure for `CCC(C)c1ccccc1O` (configuration not stated): “inactive”; for `C/C=C/C(=O)C1=C(C)CCCC1(C)C`: “inactive”; for `O=C(NCc1ncc(C(F)(F)F)cc1Cl)c1c(Cl)cccc1Cl`: “inactive”.
For `CCCCCC(C)OC(=O)COc1ccc(Cl)c2cccnc12` (configuration not stated), the outcome was inactive.
On to `O=S(=O)(O)C(F)(F)C(F)(F)C(F)(F)C(F)(F)C(F)(F)C(F)(F)C(F)(F)C(F)(F)C(F)(F)C(F)(F)F`, for which the result was inactive.
The same measure, in the same setting: the value for `c1cc2cccc3c4cccc5cccc(c(c1)c23)c54` was “inactive”.
As for `CCCCC(CC)C(=O)OCCOCCOCCOCCOC(=O)C(CC)CCCC` (configuration not stated), the AC50 is 27.6 µM (active).
Same read-out and setting: the same measure for `CCCCCCCCCCCCOC(=O)c1cc(O)c(O)c(O)c1`: 21.3 µM (active).
`CCOC(C)=O`: the outcome was inactive.
Same read-out and setting: the same measure for `Cc1ccccc1OCC(=O)O`: “inactive”; for `NCc1cccc(CN)c1`: “inactive”.
Still for that read-out and setting: the same measure for `CC(C)(C)c1ccc(CCC=O)cc1`: “inactive”; for `CC(=O)CC(C)C`: “inactive”; for `NNc1nc(-c2ccc([N+](=O)[O-])cc2)cs1`: “inactive”.
On the same count and under the same terms, the value for `OCC(F)(F)C(F)(F)C(F)(F)C(F)(F)C(F)(F)C(F)(F)C(F)(F)C(F)(F)C(F)(F)C(F)(F)C(F)(F)F` was “inactive”; that for `COC(=O)C(F)(F)C(F)(F)C(F)(F)F` was “inactive”.
On to `CCOC=O`, for which the result was inactive.
In the case of `CCCCCCCCCCCC[N+](C)(C)CCCCCCCCCCCC`, the concentration at half-maximal activity (AC50) was 25.3 µM (active).
As to `CCCCCCCCCC=CCC1CC(=O)OC1=O` (configuration not stated), the outcome was inactive.
Still for that read-out and setting: the same measure for `FC(F)(F)C(F)(F)C(F)(F)Br`: “inactive”; for `Oc1cccc2c(O)cccc12`: “inactive”.
